The values that follow come from PubChem BioAssay (Tox21).

Results filed as inconclusive are left out. A call without a number means that no potency is given here. Unmarked numbers belong to inactive results. Calls of active or inactive are those of the source. Calls come from the whole dose curve.
Potency is the fitted concentration of half-maximal effect.

The nature of the experiment: p53 small molecule agonists, cell-based qHTS assay with human liver microsomes: qHTS cell viability counter screen (AID 1963579). Note: nearly all actives have a fitted effect of over 45% in size. The note with it: p53RE-bla HCT-116 viability, ATP luminescence, 16 h, HLM; series mostly up to 66 µM. An excerpt: National Center for Advancing Translational Sciences [NCATS]
Division of Preclinical Innovation [DPI]
U.S. Environmental Protection Agency [EPA]
National Institutes of Environmental Health Sciences [NIEHS]
National Toxicology Program [NTP]
U.S. Food and Drug Administration [FDA]
p53, a tumor suppressor protein, is activated following cellular insult, including DNA damage and other cellular stresses. The activation of p53 regulates cell fate by inducing DNA repair, cell cycle arrest, apoptosis, or cellular senescence. The activation of p53, therefore, is a good indicator of DNA damage and other cellular stresses. […] The activation of the reporter gene under culture conditions can be detected by fluorescence intensity. This cell line was used to screen the Tox21 10K compound library in the condition of presence of human liver microsomes and to identify agonists that activate the p53 signaling pathway after in vitro metabolic activation (Ooka et al., Archive of Toxicology 96:1975-1987, 2022).
Tox21 Assay Protocol Summary:
The p53RE-bla cells were dispensed at 4,000cells/3ul/well in 1536-well black-clear bottom plates. After the assay plates were incubated at 37 C, 5% CO2 incubator for 5 hours, 23 nL of compounds dissolved in DMSO, positive controls or DMSO only was transferred to the assay plate. Following compound addition, 3 uL of human liver microsomes (XenoTech, Kansas City, KS) at final concentration of 0.5 mg/mL and 1uL of B-Nicotinamide adenine dinucleotide 2'-phosphate (NADPH) at final concentration of 0.5 mg/mL were transferred to the assay plate. The plates were incubated at 37 C for 16 hours. 1 uL of LiveBLAzer detection mixture was added to each well and the plates were incubated at room temperature in the dark for 2 h. Fluorescence intensity at 460 and 530 nm emission and 405 nm excitation were measured by an Envision plate reader. For cell viability readout that measures cytotoxicity, 4 ul/well of CellTiter-Glo reagent was added into the assay plates using a Flying Reagent Dispenser. After 30 min incubation at room temperature, the luminescence intensity in the plates was measured using a ViewLux plate reader.
Regarding `O=C(c1ccc(O)cc1)c1ccc(O)cc1`, the Potency entry was “inactive”.
For `CCC(C)CCCC(C)(C)O` (stereo not given), the Potency entry was “inactive”.
Regarding `Cc1ccc2c(Cl)cc(Cl)c(O)c2n1`, the Potency result is “inactive”.
Consider `N#Cc1c(F)cccc1F`, for which the Potency result is “inactive”.
Take `CCOc1nc2cccc(C(=O)O)c2n1Cc1ccc(-c2ccccc2-c2nn[nH]n2)cc1`: the Potency entry is “inactive”.
On the same count and under the same terms, to `C1=C\CC/C=C\CC/1` belongs “inactive”; to `O=c1cccccc1O`, “inactive”.
Consider `NS(=O)(=O)c1cc2c(cc1C(F)(F)F)NCNS2(=O)=O`, for which the Potency result was “inactive”.
For `N[C@@H](CSCCCO)C(=O)O`, the activity change, negative = cytotoxicity was -3.2% [at 13.5 µM].
Consider `NS(=O)(=O)c1cc(C(=O)NN2C[C@H]3[C@H]4CCC(C4)[C@H]3C2)ccc1Cl`, for which the Potency result was “inactive”.
Regarding `Cc1cc(=O)[nH]c(=O)[nH]1`, the Potency result was “inactive”.
Consider `CCC(CC)(CC(=O)Nc1cccc(/C=C/c2nc(C3CCC3)cs2)c1)C(=O)O`, for which the Potency entry was “inactive”.
For `Cc1cc(O)c(C(C)(C)C)cc1C(C)(C)C`, the Potency is 18.2 µM (active).
For `NC(=O)Nc1ccc(Cl)c(Cl)c1`, the Potency result is “inactive”.
As for `COC(=O)c1cc(C(=O)OC)cc(S(=O)(=O)O)c1`, the Potency entry is “inactive”.
Regarding `OCCN1CN(CCO)CN(CCO)C1`, the Potency entry is “inactive”.
For the molecule `N#C[C@@H]1CC(F)(F)CN1C(=O)CNC1CC2CCC(C1)N2c1ncccn1` (stereo not given in full), the Potency entry is “inactive”.
The same measure, in the same setting: next, `CC(C)(C)c1n[nH]c(=S)n(N)c1=O`: “inactive”; `CC(C)=CC(=O)C=C(C)C`: “inactive”.
As for `O=C1OC(=O)C2C3C=CC(C3)C12` (stereo not given), the Potency entry was “inactive”.
For the molecule `CCOC(=O)c1c(N)sc2c1CCN(Cc1ccccc1)C2`, the Potency result is “inactive”.
`Cc1c(F)cc2c(=O)c(C(=O)O)cn3c2c1CCC3C` (stereo not given): the Potency result was “inactive”.
In the case of `C=CC(=O)OCCCCCCCCCC`, the Potency entry is “inactive”.
`C=C(C)C(=O)OCC[N+](C)(C)C`: the Potency result was “inactive”.
With `CN1C(=O)N(c2ccccc2Br)Cc2cnc(Nc3ccc4c(c3)OCC(CO)O4)nc21` (stereo not given), the Potency entry was “inactive”.
The same measure, in the same setting: next, `CC(=O)OCC(=O)[C@@]1(O)CC[C@H]2[C@@H]3CCC4=CC(=O)C=C[C@]4(C)[C@@]3(F)[C@@H](O)C[C@@]21C`: “inactive”; `CC(=O)NCCCCCC(=O)O`: “inactive”.
Take `CO[Si](OC)(OC)OC`: the Potency entry is “inactive”.
In the case of `C#CCN[C@@H]1CCc2ccccc21`, the Potency entry was “inactive”.
Take `CCCCCCCC[Si](OCC)(OCC)OCC`: the Potency entry was “inactive”.
In the case of `C#CC(O)CCCCC` (stereo not given), the Potency result was “inactive”.
Turning to `[O]=[Bi]`, the activity change, negative = cytotoxicity was -5.49% [at 5.99 µM].
Consider `CCc1nccnc1C`, for which the Potency result is “inactive”.
With `C[n+]1ccccc1/C=N/O`, the Potency result is “inactive”.
Consider `O=C(Oc1ccccc1)c1ccccc1C(=O)Oc1ccccc1`, for which the Potency result was “inactive”.
In the case of `CC(C)OC(=O)C(C(=O)OC(C)C)=C1SC=CS1`, the Potency entry was “inactive”.
As to `CC(C)(C)CC(=O)OCC(=O)[C@@]1(O)CC[C@H]2[C@@H]3CCC4=CC(=O)C=C[C@]4(C)[C@H]3[C@@H](O)C[C@@]21C`, the Potency result was “inactive”.
For `O=C1c2ccccc2C(=O)C1(O)O`, the Potency was 36.5 µM (active).
In the case of `C[C@@H](O)[C@H](N)C(=O)O`, the activity change, negative = cytotoxicity is 12.8% [at 13.5 µM].
Take `O=S(=O)(O)c1ccc(O)c2ncccc12`: the Potency result is “inactive”.
